# Shown are actives, neighbours in structure and some others; about 10% of the full set was active somewhere.
# Lamin A splicing: qHTS Assay for Modulators of Lamin A Splicing. HeLa LMNA splicing GFP/RFP minigene ratio, 48 h. Potency, µM (titrated, usually from 46.1 µM), for inactives: at the top dose ratio change, negative = inhibition, usual class: inhibitors. 200,000 compounds, 0.01% hits. AID 1487, 2009; active = well fitted inhibition curve with a large enough effect in the signal ratio, with a control signal flat, not every such curve was filed as active; inconclusive = small, poorly fitted or top-dose-only effect, or effect the other way, or a change in a side signal; the % refers to the signal ratio; note: potency is the fitted concentration of half-maximal effect
#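 Read-out is the ratio of GFP to DsRed2 object intensity, acquired by 488 nm laser-scanning cytometry on HeLa lamin A-EGFP minigene reporter cells. Compound incubation 48 hrs at 37 °C in Opti-MEM with 2% FBS; DMSO 0.5% final.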
# Luc counter: Counterscreen for Luciferase (Kinase-Glo TM) Inhibition | Luciferin 4-monooxygenase (Photuris pensylvanica), Q27757 | Kinase-Glo luciferase, ATP luminescence, 8 min | Potency, µM (doses to about 38.3 µM), without a hit: at the highest dose activity change, negative = inhibition, actives largely listed as inhibitors | 200,000 compounds, 0.28% hits | AID 1379, 2008; active = well fitted inhibition curve with a large enough effect; inconclusive = small, poorly fitted or top-dose-only effect; note: potency is the fitted concentration of half-maximal effect; nearly all actives have a fitted effect of over 60% in size
#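 Compounds were added to a substrate mix at pH 7.2 (50 mM imidazole, 10 uM ATP, within the enzyme's linear range), followed by Kinase-Glo detection reagent; luminescence was measured after 8 minutes at ambient temperature.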
# PNC inhibitor: High Content Assay for Compounds that inhibit the Assembly of the Perinucleolar Compartment. AID 2417, 2010. 140,000 compounds, 3.1% hits. PC3M PTB-GFP, PNC prevalence imaging, 16 h; active compounds read low. activity change (PNC), negative = inhibition, % at 10 µM;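 active = readout at or below -70, meaning at least 70% loss of cells showing the perinucleolar compartment, a nuclear body marking cancer cells; inconclusive = readout between -30 and a set limit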;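 note: plate controls were DMSO wells for no effect and camptothecin positive control wells for full effect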
#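 Read-out is percentage of cells bearing a perinucleolar compartment, from automated 20x imaging of fixed, Hoechst-stained PC3M PTB-GFP cells. Cells were seeded 4 h, then exposed 16 h to compound (23 nl of library stock) in duplicate plates.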
# IMPase cell inh: qHTS Assay for Identifying the Cell-Membrane Permeable IMPase Inhibitors. Inositol monophosphatase 1 (Rattus norvegicus), P97697. CHO-M1 cells, IP1 accumulation, HTRF TR-FRET ratio. inhibition (IP1 accumulation), % at 46.1 µM. 120,000 tested, under 10 active. AID 901, 2007; active = well fitted curve in the direction sought with a large enough effect in the signal ratio, not every such curve was filed as active; inconclusive = small, poorly fitted or top-dose-only effect, or a change in a side signal; inactive = no such curve, though single readings can be large or run the other way; the % refers to the signal ratio;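 note: cells stimulated with carbachol in lithium chloride buffer; plate controls were DMSO basal wells for no effect and reference inhibitor wells for full effect; higher means more IMPase inhibition seen as more IP1 and lower FRET ratio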
# Target sequence (P97697 whole entry, looked up): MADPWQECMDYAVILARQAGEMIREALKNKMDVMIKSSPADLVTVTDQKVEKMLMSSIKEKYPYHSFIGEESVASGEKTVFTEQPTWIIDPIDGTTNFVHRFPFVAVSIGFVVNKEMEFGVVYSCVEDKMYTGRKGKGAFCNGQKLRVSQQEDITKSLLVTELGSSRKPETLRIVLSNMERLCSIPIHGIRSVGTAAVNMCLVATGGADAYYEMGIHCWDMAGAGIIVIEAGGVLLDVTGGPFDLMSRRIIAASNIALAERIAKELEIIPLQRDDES
#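 Seeded CHO-M1 cells were dosed with compound at up to 46 uM, stimulated with carbachol for 30 min, then lysed in IP-One detection reagents. Higher IP1 lowers the TR-FRET signal.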
# HPGD block: qHTS Assay for Inhibitors of HPGD (15-Hydroxyprostaglandin Dehydrogenase) | Potency, µM, without a hit: at the top dose activity change, negative = inhibition, actives largely listed as inhibitors | AID 894, 2007 | 150,000 compounds, 4.3% hits | purified HPGD, NADH fluorescence kinetic, PGE2 substrate; note: potency is the fitted concentration of half-maximal effect
# Target sequence (P15428 whole entry, looked up): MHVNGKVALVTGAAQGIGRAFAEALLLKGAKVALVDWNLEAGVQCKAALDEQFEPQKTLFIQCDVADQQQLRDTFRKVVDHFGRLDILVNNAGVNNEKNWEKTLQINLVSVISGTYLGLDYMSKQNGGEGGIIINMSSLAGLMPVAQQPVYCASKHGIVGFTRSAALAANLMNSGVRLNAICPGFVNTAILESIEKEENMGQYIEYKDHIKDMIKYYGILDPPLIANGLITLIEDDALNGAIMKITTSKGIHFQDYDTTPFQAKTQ
#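 NADH formation kinetics: reaction with 30 uM PGE2 and 1 mM NAD+ (final), 20 nM enzyme, Tris-HCl pH 8 with Tween 20, after 15 min compound preincubation at room temperature. Fluorescence change, last versus first of five reads.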
# ALDH1A1 inh: qHTS Assay for Inhibitors of Aldehyde Dehydrogenase 1 (ALDH1A1). Aldehyde dehydrogenase 1A1 (Homo sapiens), P00352. Purified ALDH1A1, NADH fluorescence, propionaldehyde substrate. Potency, µM (highest dose often 75.3 µM), inactives show top-dose activity, negative = inhibition, usual class: inhibitors. 220,000 compounds, 7.3% hits. AID 1030, 2008;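 note: potency is the fitted concentration of half-maximal effect; plate controls were no enzyme wells and a reference inhibitor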
# * hit, by the source's call; ? = inconclusive; / = no result shown; ! = not confirmed by another sample; [ ] = another dose, or the depositor's remark. Unless noted, calls come from the whole dose curve; as a rule, active = well fitted inhibition curve with a large enough effect (not every such curve was filed as active); inconclusive = small, poorly fitted or top-dose-only effect, or another doubt; inactive = no such curve, though single readings can be large or run the other way. Unless noted, % is set by controls: 0 for no effect and ±100 for the full control effect.
SMILES,Lamin A splicing,Luc counter,PNC inhibitor,IMPase cell inh,HPGD block,ALDH1A1 inh
Nc1c(Br)cc([N+](=O)[O-])cc1[N+](=O)[O-],/,/,/,/,-2%,25µM*
FC(F)(F)c1ccc(Cl)cc1,/,/,/,/,-3%,0%
O[C@H](CN1CC1)[C@@H](O)CN1CC1,/,-5%[7.66 µM],/,/,-1%,8%[13.5 µM]
CC(Cc1cccc(C(F)(F)F)c1)NCCCc1ccccc1 (stereo not drawn),/,/,/,/,/,-12%
CCCCCc1nc2c(c(=O)c3ccccc3n2C)c(=O)n1C1CCCCCC1,-19%,-1%,?,-2,-1%,3.5µM*
COc1ccc(N2C(=O)CC(N3CC=C(c4ccccc4)CC3)C2=O)cc1 (stereo not drawn),-1%,2%,?,-7,?,10µM*
O=[N+]([O-])c1ccc(-c2[se]c3ccccc3c2I)cc1,/,-4%[39.9 µM],/,/,-25%,?
CCOC(=O)N1CCN(C(=O)c2ccc3c(=O)n(CCC4=CCCCC4)c(=S)[nH]c3c2)CC1,1%,0%,?,-2,-14%,7.9µM*
Cc1ccc(S(=O)ON2CCC(C(=O)O)(c3ccccc3)CC2)cc1 (stereo not drawn),/,0%[7.66 µM],/,/,-9%,15%[13.5 µM]
O=C1NC(=S)N(c2ccccc2F)C(=O)/C1=C\c1cccs1,?,-1%,18,/,7.9µM*,20µM*
O=c1c2ccccc2nc(/C=C/c2ccc(O)cc2)n1-c1ccccc1O,/,/,/,/,/,-12%
[O-]/[N+](=C/c1cccnc1)c1ccc(Br)cc1,-6%,0%,-9,10,-18%,1.8µM*
Cc1ccc(S(=O)(=O)NCC2CCC(C(=O)NCCCN3CCOCC3)CC2)cc1 (stereo not drawn),2%,0%,52,0,5%,22µM*
CO[C@H]1[C@H](O)[C@H](O[C@@H]2[C@H](Oc3cccc4c(O)c5c(=O)oc6ccc(C)c7c(=O)oc(c34)c5c67)O[C@@H](C)[C@H](O)[C@H]2O)O[C@@H](C)[C@@H]1O,/,-2%[7.66 µM],/,/,-2%,-12%[13.5 µM]
C[C@H](NC(=O)[C@@H](N)Cc1ccc(O)cc1)C(=O)NCC(=O)N(C)[C@@H](Cc1ccccc1)C(=O)N[C@H](CO)CCS(C)=O (stereo partly drawn),/,/,/,/,/,6%
CC(C)c1cc2c(c(O)c1O)[C@]1(C(=O)O)CCCC(C)(C)C1CC2 (stereo partly drawn),/,-8%,/,/,3.2µM*,16µM*
CCc1ccccc1N1C(=O)/C(=C/c2ccc(N3CCN(C)CC3)o2)C(=O)NC1=S,?,-9%,4,/,-6%,?
CNC(=O)Oc1cccc(-c2cn3cc(OC(=O)NC)ccc3n2)c1,-7%,-23%,-7,/,?,?
Nc1ccccc1O.O.O=C(O)[C@H]1[O][Sb][O][C@H]1C(=O)O,/,-4%[7.66 µM],/,/,-6%,3.2µM*
COC1=CC(=O)OC(CCc2ccccc2)C1 (stereo not drawn),/,/,/,/,-6%,-9%
CCN(CC)C(=O)c1ccc(NC(=O)CCCSc2ccccc2)cc1,/,-2%,/,/,/,-6%
Fc1ccccc1CNC1CN2CCC1CC2 (stereo not drawn),8%[46 µM],-1%,/,/,/,4%
CC(=O)NC(C)Cc1ccccc1 (stereo not drawn),12%,1%,3,-3,-30%,-2%
Cc1ccc(N2C(=O)NC(=O)/C(=C\c3cnc(-c4ccccc4)nc3)C2=O)cc1,-3%,-3%,13,-2,?,8.9µM*
O=C(O)Cc1ccc([N+](=O)[O-])cc1[N+](=O)[O-],/,-4%[7.66 µM],/,/,-3%,-6%[13.5 µM]
SMILES,Lamin A splicing,Luc counter,PNC inhibitor,IMPase cell inh,HPGD block,ALDH1A1 inh
O=S1(=O)N(CCN2CC=C(c3c[nH]c4cc(F)ccc34)CC2)c2cccc3c2N1CCC3,?,-2%,/,7,-20%,25µM*
Nc1nnnn1CCO,/,-4%[7.66 µM],/,/,-4%,0%[13.5 µM]
Cc1ccc(N2C(=O)NC(=O)/C(=C/c3cnn(-c4ccc(C)cc4)c3)C2=O)cc1,-6%,-2%,?,/,?,2.5µM*
COc1ccc(CN2CCCCC2c2cccnc2)cc1C (stereo not drawn),10%,-7%,34,9,-12%,2%
CN(C)C(=O)Nc1cccc(C(F)(F)F)c1,/,/,/,/,-4%,3%
CCN(CC)C(=O)c1ccc(N2C(=O)C3CC=C(Cl)CC3C2=O)cc1 (stereo not drawn),6%,3%,-86*,7,13µM*,-6%
CSc1ccc(C(=O)C(C)(C)N2CCOCC2)cc1,3%,0%,?,-5,-7%,8.9µM*
O=C1CN(C(=O)CN2CCCCC2)C(c2ccccc2)c2cc(Br)ccc2N1 (stereo not drawn),11%,-1%,-92*,0,-6%,-12%
CC1=CC(=O)OC2CC3OC4C[C@@H](C)C5OC6CC7O[C@]8(C)C/C=C\C9OC%10CC%11OC(CC(C)CO)CC(O)[C@]%11(C)OC%10CC9OC8C[C@]7(C)O[C@]6(C)CCC5OC4C[C@]3(C)OC12 (stereo partly drawn),/,/,/,/,/,2.8µM*
O=c1c(O)c(-c2ccc(O)c(O)c2)oc2cc(O)cc(O)c12,?,0%,/,21,20µM*!,13µM*!
C=CCN1C(=O)NC(=O)C(Cc2ccc(OC)c(OC)c2)C1=O (stereo not drawn),-11%,-4%,-19,5,-6%,25µM*
COC[C@H]1OC(=O)c2coc3c2[C@@]1(C)C1=C(C3=O)C2CCC(=O)[C@@]2(C)C[C@H]1OC(C)=O (stereo partly drawn),?,-13%,/,/,35µM*!,28µM*!
CCOC(=O)c1ccc(NC(=O)C2C3C=CC(O3)C2C(=O)O)cc1 (stereo not drawn),27%,11%,-91*,0,-9%,10µM*
O=c1cc(-c2ccc(O)c(O)c2)oc2cc(O)cc(O)c12,?,2%,/,9,11µM*!,20µM*
COc1ccc(C(=O)C23CN4CN(CN(C4)C2)C3)cc1,/,/,/,/,/,-4%
Cc1ccc(CN2CCN(Cc3ccccc3F)CC2)cc1,-3%[46 µM],2%,/,/,/,?
O=c1[nH]c(=S)n(C2CC2)c(O)c1C=NCCN1CCOCC1,/,/,/,/,/,12%
Cn1c(=O)cc(OCCCC(=O)N2CCC3(CC2)OCCO3)c2ccccc21,?,-5%,?,?,-27%,?
CC1=C(C(=O)OC(C)C)[C@]2(C(=O)N(CC(N)=O)c3ccccc32)C(C#N)=C(N)O1,-15%,0%,-100*,-4,-8%,13%

# Screens (PubChem)
